# Data as given in PubChem BioAssay (Tox21).
# Results filed as inconclusive are left out. A call without a number means that no potency is given here. Active and inactive are the calls of the source. Unless noted, the call rests on the fitted dose curve; in most records, active means well fitted curve in the direction sought with a large enough effect in the repeat runs; inconclusive means weak or mixed curves; inactive means no such curve, though single readings can be large; an effect the other way counts as inactive or inconclusive.
# Experiments:
# [1] = qHTS assay for small molecules that induce genotoxicity in human embryonic kidney cells expressing luciferase-tagged ATAD5 (AID 651632); further: nearly all actives have a fitted effect of over 15% in size
# Summary of the method: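 Test compounds were delivered by pin tool onto HEK293T reporter cells (2,000/well) expressing ATAD5 fused to luciferase. After 16 hr at 37C, 5% CO2, Amplite was added for 30 min at room temperature and luminescence was measured.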
# [2] = qHTS assay for small molecule agonists of the p53 signaling pathway - cell viability (AID 651633; calls by dose curve;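 further: p53RE-bla HCT reporter cells with a stable beta-lactamase p53 reporter; series mostly up to about 83 µM; nearly all actives have a fitted effect of over 30% in size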)
# Summary of the method: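 p53RE-bla cells, seeded at 4,000 per well and rested 5 h at 37 C/5% CO2, received compounds in DMSO for 16 h at 37 C. CellTiter-Glo was then added, and luminescence was read after 30 min at room temperature to gauge cytotoxicity.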
# [3] = qHTS assay for small molecules that induce genotoxicity in human embryonic kidney cells expressing luciferase-tagged ATAD5 - cell viability (AID 651634; calls by dose curve; further: nearly all actives have a fitted effect of over 25% in size)
# Summary of the method: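 Quantitative high-throughput format. HEK293T cells expressing ATAD5 fused to luciferase were plated at 2,000 cells/well and treated 15.5 hr with compound versus DMSO. Viability was determined by fluorescent live-cell protease substrate, 30 min at 37C.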
# [4] = qHTS assay to test for compound auto fluorescence at 590 nm (red) in HepG2 cells (AID 720674)
# Summary of the method: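 Rose Bengal sodium served as the red fluorophore standard. HepG2 monolayers (overnight attachment, MEM with 10% FBS) were exposed to test compounds for 1 hr at 37 C and read at Ex 540/Em 590 nm.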
# [5] = qHTS assay to test for compound auto fluorescence at 535 nm (green) in HepG2 cells (AID 720675)
# [6] = qHTS assay to test for compound auto fluorescence at 460 nm (blue) in HEK293 cells (AID 720678)
# Summary of the method: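 Blue read-out at excitation 405 nm and emission 460 nm follows overnight compound exposure of HEK293 cells at 37C in 5% CO2. Activity is given as auto fluorescence equivalency to triamterene.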
# [7] = qHTS assay to test for compound auto fluorescence at 590 nm (red) in HEK293 cells (AID 720679)
# Summary of the method: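 Red channel, Ex/Em 540/590nm; signal expressed as equivalency to Rose Bengal sodium. HEK293, 2,000 cells/well, 10% dialyzed FBS; 23 nL compound pinned after 4-5 hr attachment; overnight 37C/5% CO2 before reading.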
# [8] = qHTS assay to test for compound auto fluorescence at 460 nm (blue) in HEK293 cell free culture (AID 720681)
# Summary of the method: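 Test compounds were pinned into cell-free culture medium (DMEM with 10% FBS) and fluorescence was read directly at Ex/Em 405/460 nm. Signals were expressed as fluorescence equivalents of triamterene, with DMSO vehicle as control.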
# [9] = qHTS assay to test for compound auto fluorescence at 535 nm (green) in HEK293 cell free culture (AID 720682)
# Summary of the method: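 Cell-free medium (DMEM, 10% FBS) receives compound or DMSO by pintool. Plate read directly at Ex 485/Em 535 nm. Signal converted to fluorescein equivalency.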
# [10] = qHTS assay to test for compound auto fluorescence at 590 nm (red) in HEK293 cell free culture (AID 720683)
# Summary of the method: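 Tox21 10K library compounds were pinned into cell-free DMEM with 10% FBS and fluorescence was read at excitation 540 nm. Activity is expressed as Rose Bengal sodium equivalency.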
# [11] = qHTS assay to test for compound auto fluorescence at 590 nm (red) in HepG2 cell free culture (AID 720684)
# Summary of the method: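 Ex 540 / Em 590 nm read of compound in cell-free MEM (10% FBS). Rose Bengal sodium reference.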
# [12] = qHTS assay to test for compound auto fluorescence at 460 nm (blue) in HepG2 cell free culture (AID 720685)
# Summary of the method: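 Cell-free plates of MEM plus 10% FBS received 23 nL compound or DMSO vehicle; blue-channel (405/460 nm) intensity scored against triamterene as reference fluorophore.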
# [13] = qHTS assay to test for compound auto fluorescence at 535 nm (green) in HepG2 cell free culture (AID 720686)
# [14] = qHTS assay to test for compound auto fluorescence at 460 nm (blue) in HepG2 cells (AID 720687)
# Summary of the method: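 Cells (2,000/well in MEM with 10% FBS) attached overnight at 37 C, then were exposed to compound or DMSO for 1 hr at 37 C, 5% CO2. Fluorescence read at Ex/Em 405/460 nm, expressed as triamterene-equivalent signal.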
# [15] = molecular target: Glucocorticoid receptor (Homo sapiens) (UniProt P04150); assay: qHTS assay to identify small molecule agonists of the glucocorticoid receptor (GR) signaling pathway (AID 720691; active means well fitted activation curve with a large enough effect in the signal ratio in the repeat runs, not every such curve was filed as active; the % refers to the signal ratio)
# Glucocorticoid receptor (Homo sapiens), sequence (P04150 whole entry, looked up): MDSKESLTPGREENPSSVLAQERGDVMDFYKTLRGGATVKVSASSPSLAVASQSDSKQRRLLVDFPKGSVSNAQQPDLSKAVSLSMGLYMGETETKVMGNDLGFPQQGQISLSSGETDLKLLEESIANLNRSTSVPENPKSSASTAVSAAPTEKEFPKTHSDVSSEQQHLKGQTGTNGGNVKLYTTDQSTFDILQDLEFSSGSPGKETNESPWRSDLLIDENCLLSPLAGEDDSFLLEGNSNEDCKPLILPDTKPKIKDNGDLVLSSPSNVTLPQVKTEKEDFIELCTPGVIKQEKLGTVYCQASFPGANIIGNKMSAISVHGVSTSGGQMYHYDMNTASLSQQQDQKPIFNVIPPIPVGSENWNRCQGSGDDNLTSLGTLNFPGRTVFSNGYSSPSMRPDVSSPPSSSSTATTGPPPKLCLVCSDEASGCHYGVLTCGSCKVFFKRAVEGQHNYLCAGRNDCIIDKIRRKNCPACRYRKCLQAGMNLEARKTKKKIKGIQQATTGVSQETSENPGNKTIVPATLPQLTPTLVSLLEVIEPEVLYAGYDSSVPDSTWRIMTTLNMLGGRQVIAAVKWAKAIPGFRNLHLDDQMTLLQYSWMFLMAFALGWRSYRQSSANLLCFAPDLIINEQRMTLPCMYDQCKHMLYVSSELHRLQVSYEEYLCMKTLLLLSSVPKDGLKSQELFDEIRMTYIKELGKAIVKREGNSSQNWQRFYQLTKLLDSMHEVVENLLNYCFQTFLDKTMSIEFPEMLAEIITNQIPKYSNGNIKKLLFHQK
# Summary of the method: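 A HeLa cervical cancer line expressing GR and a glucocorticoid response element-driven beta-lactamase gene is treated with compounds for 18 h; LiveBLAzer B/G FRET substrate is then applied and fluorescence read.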
# [16] = molecular target: Glucocorticoid receptor (Homo sapiens) (UniProt P04150); assay: qHTS assay to identify small molecule antagonists of the glucocorticoid receptor (GR) signaling pathway (AID 720692; active means well fitted inhibition curve with a large enough effect in the signal ratio in the repeat runs, not every such curve was filed as active; the % refers to the signal ratio)
# Summary of the method: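 GRE-bla HeLa line, dex-stimulated (5 nM final). Compound exposure 18 h, 37 C. Beta-lactamase FRET read after 2 h RT substrate.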
# [17] = qHTS assay for small molecule disruptors of the mitochondrial membrane potential (AID 720635); further: potency means the concentration at half of the fitted maximal effect
# Summary of the method: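 HepG2 cells (2,000/well) attached overnight at 37C, then took compound for 1 hr at 37C, 5% CO2. Mito-MPS dye was added for 30 min; fluorescence was read at 490/535 nm (monomers) and 540/590 nm (aggregates).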
# [18] = qHTS assay to test for compound auto fluorescence at 535 nm (green) in HEK293 cells (AID 720680)
# [19] = qHTS assay for small molecule disruptors of the mitochondrial membrane potential - cell viability (AID 720634; calls by dose curve;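 further: human HepG2 liver cancer cells; series mostly up to about 83 µM; nearly all actives have a fitted effect of over 20% in size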)
# Summary of the method: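 Same-well counter-screen: following the MMP dye addition, CellTiter-Glo was added to 1 hr compound-treated HepG2 cells and luminescence read after 30 min at room temperature.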
SMILES,outcome [1],outcome [2],Potency [3],outcome [4],outcome [5],outcome [6],outcome [7],outcome [8],outcome [9],outcome [10],outcome [11],outcome [12],outcome [13],outcome [14],outcome [15],Potency [16],Potency [17],outcome [18],Potency [19]
CC(=O)OCCOC(C)=O,inactive,inactive,inactive,inactive,inactive,inactive,inactive,inactive,inactive,inactive,inactive,inactive,inactive,inactive,inactive,inactive,,,
CCCCC(C=O)CC (stereo not drawn),inactive,inactive,inactive,inactive,,inactive,inactive,inactive,inactive,inactive,inactive,inactive,inactive,inactive,inactive,inactive,inactive,inactive,
CC(=O)OCc1ccco1,inactive,,inactive,inactive,inactive,inactive,inactive,inactive,inactive,inactive,inactive,inactive,inactive,inactive,,,inactive,,inactive
O=C(O)c1ccc(C(=O)O)c(C(=O)O)c1,inactive,inactive,inactive,inactive,inactive,inactive,inactive,inactive,inactive,inactive,inactive,inactive,inactive,inactive,inactive,inactive,inactive,inactive,
CC(=O)c1ccc(O)cc1,inactive,inactive,inactive,inactive,inactive,inactive,inactive,inactive,inactive,inactive,inactive,inactive,inactive,inactive,inactive,inactive,inactive,inactive,
CC(C)(C)c1cc(Cc2cc(C(C)(C)C)c(O)c(C(C)(C)C)c2)cc(C(C)(C)C)c1O,inactive,inactive,inactive,inactive,,inactive,inactive,inactive,inactive,inactive,inactive,inactive,inactive,inactive,inactive,inactive,inactive,inactive,
COc1ccc(CCC(C)=O)cc1,inactive,inactive,inactive,inactive,inactive,inactive,inactive,inactive,inactive,inactive,inactive,inactive,inactive,inactive,,,,,inactive
O=C1c2ccccc2CCc2ccccc21,inactive,inactive,inactive,inactive,inactive,inactive,inactive,inactive,inactive,inactive,inactive,inactive,inactive,inactive,,,31.3 µM (active),inactive,
COC(=O)c1cccnc1,inactive,inactive,inactive,inactive,,inactive,inactive,inactive,inactive,inactive,inactive,inactive,inactive,inactive,inactive,inactive,inactive,inactive,
CC(=O)CCC=C(C)C,inactive,inactive,inactive,inactive,inactive,inactive,inactive,inactive,inactive,inactive,inactive,inactive,inactive,inactive,inactive,inactive,inactive,inactive,
CCCCCCCCCCCCCCCCO,inactive,inactive,inactive,inactive,,inactive,inactive,inactive,inactive,inactive,inactive,inactive,inactive,inactive,inactive,inactive,inactive,,
CC(CCl)OP(=O)(OC(C)CCl)OC(C)CCl (stereo not drawn),inactive,inactive,inactive,inactive,inactive,inactive,inactive,inactive,inactive,inactive,inactive,inactive,inactive,inactive,inactive,,inactive,inactive,
Brc1ccc(Br)c(Br)c1,inactive,inactive,inactive,inactive,,inactive,inactive,inactive,inactive,inactive,inactive,inactive,inactive,inactive,,,,,inactive
COc1ccc(C)cc1N,inactive,inactive,inactive,inactive,inactive,inactive,inactive,inactive,inactive,inactive,inactive,inactive,inactive,inactive,inactive,inactive,inactive,inactive,
C=CC(C)CCCC(C)(C)O (stereo not drawn),inactive,inactive,inactive,inactive,inactive,inactive,inactive,inactive,inactive,inactive,inactive,inactive,inactive,inactive,,,,inactive,
c1ccc2c(c1)Cc1ccccc1-2,inactive,inactive,inactive,inactive,,inactive,inactive,inactive,inactive,inactive,inactive,inactive,inactive,inactive,inactive,inactive,inactive,inactive,
CC(C)CC(C)O (stereo not drawn),inactive,,inactive,inactive,,inactive,inactive,inactive,inactive,inactive,inactive,inactive,inactive,inactive,,,inactive,inactive,inactive
NCCNCCN,inactive,inactive,inactive,inactive,inactive,inactive,inactive,inactive,inactive,inactive,inactive,inactive,inactive,inactive,,,,,
O=S(=O)(O)c1ccccc1,,inactive,inactive,inactive,inactive,inactive,inactive,inactive,inactive,inactive,inactive,inactive,inactive,inactive,inactive,inactive,inactive,inactive,inactive
CC(C)=CCl,inactive,inactive,inactive,inactive,inactive,inactive,inactive,inactive,inactive,inactive,inactive,inactive,inactive,inactive,inactive,inactive,,,
CN(C)c1ccc(O)c2c1C[C@H]1C[C@H]3[C@H](N(C)C)C(=O)C(C(N)=O)=C(O)[C@@]3(O)C(=O)C1=C2O,inactive,inactive,inactive,inactive,,inactive,inactive,inactive,inactive,inactive,inactive,inactive,inactive,inactive,inactive,inactive,inactive,,
COc1cc(OC)c(C(=O)CCCN2CCCC2)c(OC)c1,inactive,inactive,inactive,inactive,inactive,inactive,inactive,inactive,inactive,inactive,inactive,inactive,inactive,inactive,inactive,inactive,,inactive,
COCCOC(=O)c1ccccc1C(=O)OCCOC,inactive,inactive,inactive,inactive,inactive,inactive,inactive,inactive,inactive,inactive,inactive,inactive,inactive,inactive,inactive,inactive,inactive,inactive,
